Source: PubChem BioAssay (several laboratories)
Only some compounds are listed: those with a hit (about 27% of all), similar ones and a draw of the others.
CYP2C19 inhib: blocks human cytochrome P450 2C19 | AID 778 | actives 21% (n = 96,000) | inhibition, % at 5 µM | CYP2C19 Supersomes, luciferin-H EGE luminescence, 30 min | P33261;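 active means CYP2C19 inhibition above a set limit at 5 µM in the primary screen, cut at about 50% in these data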;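 further: plate controls were negative control wells for no effect and 2.5 mM tranylcypromine positive control for full effect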
CYP2C19 act: activators of human cytochrome P450 2C19 | 96,000 tested, under 10 active | P33261 | AID 1025 | recombinant CYP2C19, luciferin-H EGE luminescence; active compounds read high; 0 = fully inhibited enzyme, 1 = untreated enzyme | activation factor at 5 µM;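 active means activation factor of at least 2 at 5 µM in the primary screen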;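 further: 0 = wells with 2.5 mM tranylcypromine and 1 = vehicle-only wells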
CYP2C9 inhib: inhibitors of human CYP2C9 | P11712 | CYP2C9 Supersomes, luciferin-H conversion, luminescence | inhibition, % at 5 µM | actives 20% (n = 96,000) | AID 777;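 active means blocking of liver enzyme CYP2C9 beyond about 50% at 5 µM, limit read from the data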
Target sequence (P11712 whole entry, looked up): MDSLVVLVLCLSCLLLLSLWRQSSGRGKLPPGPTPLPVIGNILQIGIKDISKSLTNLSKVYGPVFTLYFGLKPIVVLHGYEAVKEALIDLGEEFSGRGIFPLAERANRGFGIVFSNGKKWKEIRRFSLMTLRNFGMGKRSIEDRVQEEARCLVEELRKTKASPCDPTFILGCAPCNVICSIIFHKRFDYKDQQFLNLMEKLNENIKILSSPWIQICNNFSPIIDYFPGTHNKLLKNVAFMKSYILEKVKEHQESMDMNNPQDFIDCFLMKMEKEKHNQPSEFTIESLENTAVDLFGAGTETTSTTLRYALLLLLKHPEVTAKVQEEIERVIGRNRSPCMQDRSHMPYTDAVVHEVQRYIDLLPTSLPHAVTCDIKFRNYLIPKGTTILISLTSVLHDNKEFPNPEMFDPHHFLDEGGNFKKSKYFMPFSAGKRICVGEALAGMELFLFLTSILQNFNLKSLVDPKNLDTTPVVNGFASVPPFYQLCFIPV
Cav3 T inh: human Cav3.2 channel inhibition, primary screen. B-score at 10 µM. Cav3.2-expressing cells, Fluo-4 calcium fluorescence FDSS; active compounds read low. actives 4% (n = 100,000). AID 449739;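 active means single-dose well whose peak fluorescence ratio is a statistical outlier from its plate by either plate-standardised score or position-corrected B-score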
CYP2C9 activ: increases human cytochrome P450 2C9 activity. actives 1.4% (n = 96,000). AID 1024. activation factor at 5 µM. recombinant CYP2C9, luciferin-H conversion, luminescence; active compounds read high; factor 1 = untreated enzyme, 0 = blocked;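 active means activation factor of 2 or more for CYP2C9 at a 5 µM dose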;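 further: 0 = sulfaphenazole-blocked wells and 1 = vehicle-only wells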
* marks the source's active call; other numbers are inactive results; x = no result given.

SMILES | CYP2C19 inhib | CYP2C19 act | CYP2C9 inhib | Cav3 T inh | CYP2C9 activ
COc1ccc(-c2cc(C(F)(F)F)nc(SCCC(=O)NCc3ccccc3)n2)cc1 | 31.2 | 0.7 | -8.3 | -5.72* | 1.1
COC(=O)c1ccccc1NC(=O)CNc1cc(Cl)ccc1N1CCOCC1 | 84.0* | 0.2 | 94.5* | -3.15 | 0.1
N#CCCCSc1nnc(-c2ccccn2)o1 | 3.6 | 1 | -0.3 | x | 1
O=C(C1CCN(S(=O)(=O)c2ccc(F)cc2)CC1)N1CC=C(c2ccccc2)CC1 | 18.2 | 0.8 | 18.5 | -0.261 | 0.8
CS(=O)(=O)N(CCc1ccccc1)CC(=O)Nc1ccc(OCc2ccccc2)cc1 | 40.2 | 0.6 | 31.4 | -4.2* | 0.7
CCOC(=O)c1c(N)sc(-c2ccccc2)c1C | x | x | x | -0.918 | x
Clc1ccc(OCc2cc(-c3ccccc3)no2)c(Cl)c1 | -12.6 | 1.1 | -5.4 | -0.0766 | 1.1
c1csc(CN2CCOCC2)c1 | 93.7* | 0.1 | 100.3* | 0.599 | 0
O=C(O)c1ccc(C2CCCCC2)cn1 | 16.0 | 0.8 | 3.7 | 0.225 | 1
COCCCn1c(Cc2ccccc2)nnc1SCC(=O)N1CCCCC1 | 14.4 | 0.9 | 38.5 | 0.471 | 0.6
CCc1cc(=O)oc2cc(OCC(=O)N3CCc4ccccc43)ccc12 | 19.2 | 0.8 | 7.0 | x | 0.9
O=C(CNC(=O)c1ccco1)NCC(=O)OCc1cccc(Cl)c1 | -2.4 | 1 | 30.2 | 0.329 | 0.7
COC(=O)c1ccccc1NC(=O)CN1CCC(NC(=O)c2ccc(C)cc2)CC1 | 87.7* | 0.1 | 67.2* | -0.286 | 0.3
CCC(=O)OCc1c(C(F)(F)F)nn(C)c1Sc1ccc(Cl)cc1 | 75.2* | 0.2 | 60.4* | -3.04 | 0.4
CCOC(=O)CCSc1nc(C)c2cc(C)ccc2n1 | 78.4* | 0.2 | 57.6* | -1.95 | 0.4
Cc1[nH]nc2c1C1(C(=O)N(Cc3ccc(Cl)cc3)c3ccccc31)C(C#N)=C(N)O2 (centres undefined) | 88.8* | 0.1 | 92.0* | -2.06 | 0.1
N#Cc1nc(COc2ccccc2Cl)oc1NCc1ccc(F)cc1 | 4.2 | 1 | 19.0 | 0.21 | 0.8
Cn1nc(-c2ccc(Cl)cc2)c2cc(C(=O)N3CCN(c4ccccn4)CC3)sc21 | 31.8 | 0.7 | 56.2* | -1.03 | 0.4
N#Cc1c(NC(=O)c2ccccc2)sc2c1CCCCC2 | x | x | x | 0.718 | x
O=c1nc2scc(-c3ccccc3)n2c2ccccc12 | 15.9 | 0.8 | 2.0 | 1.28 | 1
CC(C)CN(CC(C)C)S(=O)(=O)N1CCC(C(=O)NCc2cccs2)CC1 | 8.9 | 0.9 | 10.1 | -3.73* | 0.9
CC1CCCC(NC(=O)CSc2ncccc2C(=O)O)C1C (centres undefined) | -8.7 | 1.1 | -8.9 | 0.489 | 1.1
CCOC(=O)C1=C(Cn2cnc3ccccc32)NC(=O)NC1c1cc(C)ccc1C (centres undefined) | 45.9 | 0.5 | 29.7 | -3.48 | 0.7
Cc1cc(C)cc(CSc2nnc(C)c(=O)[nH]2)c1 | 15.8 | 0.8 | 85.6* | 0.421 | 0.1
COCc1nnc(NS(=O)(=O)c2ccc(NC(C)=O)cc2)s1 | 0.9 | 1 | 34.0 | -0.0572 | 0.7
SMILES | CYP2C19 inhib | CYP2C19 act | CYP2C9 inhib | Cav3 T inh | CYP2C9 activ
Cc1n[nH]c(=O)n1-c1cccc(C(F)(F)F)c1 | -6.6 | 1.1 | 1.3 | -0.422 | 1
COC(=O)c1sc2ccccc2c1-n1cccc1C(=O)C(=O)Nc1ccc(OC)cc1 | 42.2 | 0.6 | 100.7* | -2.28 | 0
O=C(NC1CCCCC1)c1ccc(S(=O)(=O)NCc2cccnc2)cc1 | 0.7 | 1 | 24.2 | 0.513 | 0.8
CCCC(c1nnnn1C(C)(C)CC)N(CCCO)Cc1cc2cc(C)cc(C)c2[nH]c1=O (centres undefined) | 43.2 | 0.6 | 52.8* | -3.8 | 0.5
C=CCOC(=O)C1=C(C)NC(SCC(=O)Nc2ccccc2)=C(C#N)C1c1ccco1 (centres undefined) | 59.9* | 0.4 | 72.3* | -0.204 | 0.3
O=C(CSc1ncn(-c2ccccc2)n1)N1CCN(c2ccccc2)CC1 | 63.6* | 0.4 | 58.6* | -0.23 | 0.4
Cc1cc(C)nc(NC(=O)C(C)C)n1 | -0.8 | 1 | 15.5 | 0.472 | 0.8
COC(=O)C1=C(C)N(c2cccc(C)c2)C(=O)/C1=C\c1cccs1 | 47.9 | 0.5 | 50.2* | -1.86 | 0.5
O=S(=O)(c1ccc(N2CCOCC2)nc1)N1CCOCC1 | 4.4 | 1 | -9.4 | 1.13 | 1.1
COc1ccc(S(=O)(=O)Nc2nc(C(F)(F)F)cs2)cc1 | 35.3 | 0.6 | 98.0* | -0.526 | 0
Clc1ccc(OCCSc2ncccn2)c2ccccc12 | 11.1 | 0.9 | -5.0 | -2.46 | 1.1
Cc1cc(C(=O)CSc2ccc(F)cc2)cc(C)c1OC(=S)N(C)C | 93.5* | 0.1 | 81.2* | -0.816 | 0.2
O=C(CN1c2ccccc2Sc2ccccc21)NNC(=S)Nc1ccc(Cl)cc1Cl | -0.8 | 1 | 80.0* | x | 0.2
Cc1cc(NCCN2CCOCC2)n2ncc(-c3ccccc3)c2n1 | 28.2 | 0.7 | 25.1 | 2.38 | 0.7
COC(=O)c1ccc(CN(c2ccc(C)cc2)S(=O)(=O)c2ccc3c(c2)OCCO3)o1 | 59.1* | 0.4 | 73.6* | 0.357 | 0.3
Cc1cc(C)c(S(=O)(=O)N2CCOC2CNC(=O)C(=O)NCCc2c[nH]c3ccccc23)c(C)c1 (centres undefined) | x | x | x | -2.76 | x
CCOC(=O)N1CCN(CC(O)c2ccc3cc[nH]c3c2)CC1 (centres undefined) | 95.6* | 0 | 4.2 | 0.465 | 1
CC1C(=O)CCN(C(C)(C)C)C1C (centres undefined) | -5.4 | 1.1 | 13.2 | 1.5 | 0.9
COc1ccc(-n2c(Cc3cccn3C)nnc2SCC(=O)Nc2nccs2)cc1 | 78.1* | 0.2 | 58.3* | -5.96* | 0.4
c1ccc(N2CCN(c3nnnn3-c3ccccc3)CC2)cc1 | 99.8* | 0 | 93.2* | -1.04 | 0.1
C(=N\n1cnnc1)/c1ccc(OCc2ccccc2)cc1 | 70.4* | 0.3 | 81.0* | 0.832 | 0.2
COCCn1c(SCC(=O)OCc2ccccc2)nc2c1c(=O)[nH]c(=O)n2C | -8.9 | 1.1 | -3.4 | 1.06 | 1
O/N=C/c1cn(-c2ccccc2)nc1-c1ccc2c(c1)OCCO2 | -0.5 | 1 | 52.8* | -0.16 | 0.5
C#CCNC(=O)C1=C[C@@H](c2csc3ccccc23)C[C@@H](OCc2ccc(CO)cc2)O1 | x | x | x | -0.678 | x
CNC(=O)/C=C1\NC(C)(C)Cc2c1ccc1ccccc21 | 66.6* | 0.3 | 12.3 | -0.112 | 0.9
SMILES | CYP2C19 inhib | CYP2C19 act | CYP2C9 inhib | Cav3 T inh | CYP2C9 activ
CCOC(=O)c1[nH]c2c(c1-c1ccccc1)C(=O)CC(c1ccc(OC)c(OC)c1)C2 (centres undefined) | x | x | x | -2.22 | x
O=C(Nc1ccc(N2CCN(C(=O)c3ccc(Cl)cc3)CC2)cc1)c1cc2ccccc2o1 | 10.9 | 0.9 | 36.3 | -0.116 | 0.6
CCOc1ccc(N2CCn3c2nc2c3c(=O)n(CCc3ccccc3)c(=O)n2C)cc1 | 2.4 | 1 | 22.0 | x | 0.8
Cc1ccc(C(NC(N)=O)c2ccccc2C)cc1 (centres undefined) | 99.0* | 0 | 48.8 | -0.679 | 0.5
OCCSc1nncn1/N=C/c1c[nH]c2ccccc12 | 13.6 | 0.9 | 29.7 | 1.62 | 0.7
CCSc1nnc(NC(=O)C2(C)Cc3ccccc3C(=O)O2)s1 (centres undefined) | -4.0 | 1 | 73.5* | 0.828 | 0.3
CCOC(=O)c1c(N)sc2c(OC)c(Br)ccc12 | 1.8 | 1 | 63.2* | 0.7 | 0.4
